The record followed here is PubChem BioAssay (NCATS).

Results filed as inconclusive are left out. A number with no mark means an inactive call. Active and inactive are the calls of the source. The call rests on the fitted dose curve; in most records, active means well fitted curve in the direction sought with a large enough effect; inconclusive means small, poorly fitted or top-dose-only effect, or another doubt; inactive means no such curve, though single readings can be large or run the other way.
On the % scale 0 is the no-effect control and ±100 the full control effect; potency means the concentration at half of the fitted maximal effect.

The nature of this test: qHTS Assay for Identifying Gametocytocidal Compounds (AID 743244).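 On max response: actives lower the fluorescent signal which means gametocytes are killed.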 The settings on record: P. falciparum 3D7 stage III-V gametocytes, alamarBlue, 72 h; max response: stronger effect = lower value. Summed up: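 Stage III-V P. falciparum 3D7 gametocytes, 20,000 per well, were exposed to compounds for 72 h at 37C, 5% CO2. AlamarBlue was then added for 24 h and viability was read as fluorescence at Ex 525/Em 598 nm.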
Regarding `CCC(C)(C)C(=O)O[C@H]1C[C@@H](C)C=C2C=C[C@H](C)[C@H](CC[C@@H]3C[C@@H](O)CC(=O)O3)[C@H]21`, the max response was 5.81%.
On the same count and under the same terms, in the case of `O=C(OCC#CCSc1nnc(-c2ccc3ccccc3c2)o1)c1cc2ccccc2s1` it was 9.28%; in that of `Cc1n[nH]c(C)c1Cc1sc2c(c1C(=O)N1C[C@H](O)CO1)c(=O)n(C)c(=O)n2CC(C)C`, 4.91%.
Still for that read-out and setting: in the case of `Cc1cc([C@@H](C)Nc2ccccc2C(=O)O)c2nc(N3CCOCC3)cc(=O)n2c1` it was -4.48%.
Take `CCn1c(-c2nonc2N)nc2c(C#CC(C)(C)O)ncc(OC[C@H]3CCCNC3)c21`: the Potency was 23.5 µM (active).
As for `CC[C@H](Nc1ncnc2nc[nH]c12)c1nc2cccc(F)c2c(=O)n1-c1ccccc1`, the max response was 14.6%.
